Values joined by “and” are separate entries in the source; they are usually repeats but may differ in a detail not shown here. Equal values may be shown once. This is part of a sample that, as a whole, favours compounds with a hit. Of some 83,000 tested, about 20% had one in any assay.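 Assay: single dose, 48 h. Readout: percent growth (0 = no net growth; negative = cell death). Active: <10.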 Unmarked numbers belong to inactive results. Active and inactive are the calls of the source.

This assay concerns NCI-H226 lung. The experiment in a line: NCI-60 one-dose screen, 48 h (100 = growth as untreated, 0 = no growth, -100 = all killed). The settings on record: 10 µM unless noted.
Regarding `CCCn1c(NC(=O)c2cccc(C(N)=O)c2)nc2ccc(CN3CCCCC3)cc21`, the growth is 102%.

With `Fc1ccc(Nc2nnc(-c3c[nH]c4ccccc34)o2)cc1`, the growth was 70.2%.

Regarding `CC1=C(C(=O)OC(C)C)C(c2ccc(O)cc2)NC(=O)N1` (stereo not drawn), the growth was 105%.

Turning to `COc1ccc(NC(=O)Cn2c(/C=C/c3ccc([N+](=O)[O-])cc3)nc3ccccc3c2=O)cc1`, the growth was 21.2%.

In the case of `O=C(c1ccc(O)cc1)C1[C@H](c2ccc(Cl)cc2)[C@@H](c2ccccc2)NC12C(=O)Nc1ccccc12` (stereo partly drawn), the growth was -13.8% (active).

Consider `O=c1ccc(Cn2c(C(F)(F)F)cc3c(Cl)ncnc32)c[nH]1`, for which the growth was 116%.

Consider `O=C(CSc1nc2c(c(=O)[nH]1)CCCC2)Nc1ccccc1C(=O)O`, for which the growth is 101%.

As to `COc1ccc2[nH]c(O)c(N=Nc3nc(-c4ccc(C#N)cc4)cs3)c2c1`, the growth is 98.4%.

`COc1ccc(-c2nc3ccc(-c4nnc(SCC(=O)Nc5ccc(/C(C)=N\O)cc5)o4)cc3[nH]2)cc1`: the growth is 77.5%.

In the case of `Cc1ccc(C2CC(c3ccc(NC(=O)Nc4ccccc4)cc3)=NN2c2ccc(S(C)(=O)=O)cc2)cc1` (stereo not drawn), the growth is -39.2% (active).

In the case of `CN1CCN(C(=O)Oc2cc3c(c4ccccc24)[C@H](CCl)CN3C(=O)c2cc3cc(OCCCN4CCC4)ccc3[nH]2)[C@H]2CSSC[C@H]21`, the growth is -14.5% (active).

As to `Cc1ccc(N=Nc2c(N)nn3c(-c4cc5ccccc5oc4=O)ccnc23)cc1`, the growth is 33.4%.

Consider `C[C@@H]1[C@H]2C[C@@H](C[C@H]1NCc1nc3ccccc3n1C1CCCCCC1)C2(C)C`, for which the growth is 57.2%.

Take `Cc1ccc(C(=O)Nc2cc(-n3ccnc3)cc(C(F)(F)F)c2)cc1-n1cc(-c2cnc3cccnn23)nn1`: the growth is 89.9%.

`CCC(=O)c1c2c(c3ccc4c5ccccc5ccc4n13)C(=O)c1ccccc1C2=O`: the growth was 45.7%.

With `N#Cc1c(NC(=O)N2CCOCC2)n(-c2ccc(OC(F)(F)F)cc2)c2cc(F)ccc12`, the growth is 87.3%.

Consider `CC(=O)Nc1cccc(-n2c(COc3ccc(Br)cc3)nc3ccccc32)c1`, for which the growth is 76.2% and 107%.

As for `COc1ccc(-c2cc(C(=O)OCc3ccc(Br)cc3)nn2-c2ccc(S(C)(=O)=O)cc2)cc1OC`, the growth is 82%.

As for `Cc1nc(N)ncc1-c1ccc2ncnc(N3CCc4cc(F)c(Cl)cc43)c2c1`, the growth was 73.7%.

On to `COc1ccc(C(=O)NNC(=O)CSc2nc3sc4c(c3c(=O)n2-c2ccc(Cl)cc2)CCCC4)cc1`, for which the growth is 33.1%.

For `Cn1cc(-c2cc3nc(-c4cn(C)c5ncccc45)cc(N)n3n2)c2cc(F)ccc21`, the growth was 3.92% (active).

In the case of `COc1ccc2[nH]c(=O)c(CSc3ccccc3Nc3nccc(-c4ccc(C(F)(F)F)cc4)n3)cc2c1`, the growth was 18.7%.

Regarding `N#CC1=C(c2cccs2)Nc2c(c(-c3ccccc3)nn2-c2ccccc2)C12C(=O)Nc1ccc(Br)cc12` (stereo not drawn), the growth was 13%.

On to `CCN1CCN(Cc2ccc(C(=O)Nc3cccc(Nc4ccc5c(OC)cccc5n4)c3)cc2C(F)(F)F)CC1`, for which the growth is -85.8% (active).

As to `O=C(Nc1ccc(S(=O)(=O)N2CCCCC2)cc1)C(Cl)Cl`, the growth is 127%.

On to `O=[N+]([O-])c1cccc(-c2nnc3c(/C=C/c4ccc(F)cc4)nc4ccccc4n23)c1`, for which the growth was 98.6%.

In the case of `COc1ccc(/C=C/C(=O)c2ccc(OC)c(S(N)(=O)=O)c2)c(C(F)(F)F)c1`, the growth was -40.9% (active).

Take `COc1ccc2[nH]cc(-c3cc4nc(-c5cn(C)c6ncc(Br)cc56)cc(N)n4n3)c2c1`: the growth was -31.6% (active).

In the case of `N#CC1=C(c2cccs2)Nc2c(c(-c3ccccc3)nn2-c2ccccc2)C12C(=O)Nc1ccc(Cl)cc12` (stereo not drawn), the growth was 51.6%.

Turning to `Oc1ccc(F)c(Nc2nc(SCCN3CCOCC3)nc3c2cnn3CC(Cl)c2ccc(Br)cc2)c1` (stereo not drawn), the growth is 29.2%.

Consider `O=C(NNC(=S)NCCc1ccccc1)c1ccc(OCc2nc3ccc(Cl)cc3[nH]2)cc1`, for which the growth is 97.7%.

Consider `COc1c(B(O)O)cc(F)cc1-c1nc2c(F)cc3[nH]ncc3c2c2c1CCCC2`, for which the growth is 4.1% (active).

Turning to `C[C@H]1[C@@H](CC(=O)N[C@@H](Cc2coc3ccccc23)B(O)O)O[C@@H]2OC3(C)CC[C@H]4[C@H](C)CC[C@@H]1[C@@]24O3`, the growth was -15.5% (active).

With `C#CCN(C)CCCOc1ccc(N(C)C(=O)c2cc(C(C)C)c(O)cc2O)cc1Cl`, the growth is 13.7%.

Take `O=C(NN1C(=O)/C(=C/C=C/c2ccc([N+](=O)[O-])o2)SC1=S)c1ccc([N+](=O)[O-])cc1`: the growth was -83.3% (active).

On to `O=C(Nc1ccc(-c2ccc3c(c2)NC(=O)/C3=C\c2ccc[nH]2)cc1)Nc1ccc(Cl)c(Cl)c1`, for which the growth was 78.1%.

On to `O=C1Nc2ccc(F)cc2/C1=C/C(=O)c1cc2ccccc2oc1=O`, for which the growth is 86%.

With `Cc1cnc2ccc(Oc3ccccc3-c3ccccc3)nn12`, the growth was 106%.

Values taken from PubChem BioAssay (NCI).
